# Data from publication PMC7862700, “An all-to-all approach to the identification of sequence-specific readers for epigenetic DNA modifications on cytosine”.
# What was measured:
# Test in all cases: DAPPL (digital affinity profiling via proximity ligation, sequencing); 10 mM Tris-HCl pH 7.5, 50 mM NaCl, 1 mM DTT, 4% glycerol, room temperature, 30 min; GST-TFs on glutathione beads, 16-mer random dsDNA library, 0.1% formaldehyde crosslink after washing; high values mean tight binding
# FEV = target: T1, FEV (Homo sapiens, UniProt Q99581 1-238); settings: protein: recombinant; tags: N-terminal GST; dsDNA, one strand shown
# T1 sequence: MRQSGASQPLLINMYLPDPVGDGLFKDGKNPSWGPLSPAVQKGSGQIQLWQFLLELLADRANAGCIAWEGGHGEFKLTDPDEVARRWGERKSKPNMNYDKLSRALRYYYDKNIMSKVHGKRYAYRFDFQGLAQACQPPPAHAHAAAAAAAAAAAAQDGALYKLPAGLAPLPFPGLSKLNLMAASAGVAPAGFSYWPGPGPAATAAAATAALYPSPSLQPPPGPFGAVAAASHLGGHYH
# Procedure, shortened: (§1)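 The binding signal reported is, for every hexamer, its read frequency for a factor over its read frequency for the tag-only sample. Reads came from pools of yeast-expressed, GST-fused human transcription factors on glutathione beads, barcoded with DNA and mixed with that sample, which were incubated with 200 nmole of a random double-stranded 16-mer DNA library in Tris/NaCl/DTT/glycerol buffer at room temperature for 30 min. After washing, the pools were crosslinked with 0.1% formaldehyde, proximity-ligated with BsaI/T4 ligase for 1 h at 37 °C, PCR-amplified and sequenced on an Illumina NextSeq500.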
# ETV5 = ETV5 (Homo sapiens, UniProt P41161 1-510); settings: protein: recombinant; tags: N-terminal GST; dsDNA, one strand shown
# Procedure, shortened: as §1
# HSF1 = HSF1 (Homo sapiens, UniProt Q00613 1-529); settings: protein: recombinant; tags: N-terminal GST; chain copies: 3; dsDNA, one strand shown
# Procedure, shortened: as §1
# SPIC = target: T2, SPIC (Homo sapiens, UniProt Q8N5J4 1-248); settings: protein: recombinant; tags: N-terminal GST; dsDNA, one strand shown
# T2 sequence: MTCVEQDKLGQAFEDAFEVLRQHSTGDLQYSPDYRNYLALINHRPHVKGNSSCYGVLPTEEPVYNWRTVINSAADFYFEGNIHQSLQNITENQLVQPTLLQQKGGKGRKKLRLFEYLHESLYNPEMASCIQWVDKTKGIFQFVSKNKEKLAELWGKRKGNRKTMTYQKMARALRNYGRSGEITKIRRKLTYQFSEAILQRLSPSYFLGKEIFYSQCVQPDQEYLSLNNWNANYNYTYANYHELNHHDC
# Procedure, shortened: as §1
# ELF4 = ELF4 (Homo sapiens, UniProt Q99607 1-663); settings: protein: recombinant; tags: N-terminal GST; dsDNA, one strand shown
# Procedure, shortened: as §1
# ELK4 = target: T3, ELK4 (Homo sapiens, UniProt P28324-2 1-405); settings: protein: recombinant; tags: N-terminal GST; dsDNA, one strand shown
# T3 sequence: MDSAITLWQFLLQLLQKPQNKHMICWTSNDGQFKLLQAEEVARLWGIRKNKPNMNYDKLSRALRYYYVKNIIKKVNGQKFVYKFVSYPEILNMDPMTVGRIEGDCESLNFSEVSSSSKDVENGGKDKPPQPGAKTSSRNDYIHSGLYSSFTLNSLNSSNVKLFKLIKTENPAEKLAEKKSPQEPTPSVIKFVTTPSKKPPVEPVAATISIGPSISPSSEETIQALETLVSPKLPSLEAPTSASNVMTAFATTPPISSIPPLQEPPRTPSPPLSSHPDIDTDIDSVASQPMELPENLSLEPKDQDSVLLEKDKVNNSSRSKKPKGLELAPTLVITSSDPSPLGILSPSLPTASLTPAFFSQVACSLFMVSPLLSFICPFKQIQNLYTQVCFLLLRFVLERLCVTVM
# Procedure, shortened: as §1
# ETV2 = target: T4, ETV2 (Homo sapiens, UniProt O00321 1-342); settings: protein: recombinant; tags: N-terminal GST; dsDNA, one strand shown
# T4 sequence: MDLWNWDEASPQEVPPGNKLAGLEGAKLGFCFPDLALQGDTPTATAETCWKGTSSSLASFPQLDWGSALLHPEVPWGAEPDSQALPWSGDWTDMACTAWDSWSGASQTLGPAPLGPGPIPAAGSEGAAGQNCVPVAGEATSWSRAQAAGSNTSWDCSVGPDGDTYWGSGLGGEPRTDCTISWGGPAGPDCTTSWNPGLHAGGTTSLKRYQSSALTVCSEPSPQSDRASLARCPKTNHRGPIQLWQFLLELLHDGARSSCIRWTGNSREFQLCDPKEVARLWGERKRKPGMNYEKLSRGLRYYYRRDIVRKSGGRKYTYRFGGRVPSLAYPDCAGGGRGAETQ
# Procedure, shortened: as §1
# ELF3 = target: T5, ELF3 (Homo sapiens, UniProt P78545 1-371); settings: protein: recombinant; tags: N-terminal GST; dsDNA, one strand shown
# T5 sequence: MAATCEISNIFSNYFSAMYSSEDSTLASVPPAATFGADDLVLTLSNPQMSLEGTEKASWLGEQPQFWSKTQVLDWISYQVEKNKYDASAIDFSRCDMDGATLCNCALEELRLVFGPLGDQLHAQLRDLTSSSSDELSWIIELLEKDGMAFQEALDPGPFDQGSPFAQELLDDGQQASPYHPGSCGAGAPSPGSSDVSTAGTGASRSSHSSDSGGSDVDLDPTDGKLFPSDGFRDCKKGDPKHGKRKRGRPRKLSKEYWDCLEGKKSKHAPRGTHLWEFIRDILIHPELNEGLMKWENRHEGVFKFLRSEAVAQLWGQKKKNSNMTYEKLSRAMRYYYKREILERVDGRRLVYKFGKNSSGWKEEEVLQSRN
# Procedure, shortened: as §1
# CRX = CRX (Homo sapiens, UniProt O43186 1-299); settings: protein: recombinant; tags: N-terminal GST; dsDNA, one strand shown
# Procedure, shortened: as §1
# ETV1 = ETV1 (Homo sapiens, UniProt P50549 1-477); settings: protein: recombinant; tags: N-terminal GST; dsDNA, one strand shown
# Procedure, shortened: as §1
# ERF = target: T6, ERF (Homo sapiens, UniProt P50548 1-548); settings: protein: recombinant; tags: N-terminal GST; dsDNA, one strand shown
# T6 sequence: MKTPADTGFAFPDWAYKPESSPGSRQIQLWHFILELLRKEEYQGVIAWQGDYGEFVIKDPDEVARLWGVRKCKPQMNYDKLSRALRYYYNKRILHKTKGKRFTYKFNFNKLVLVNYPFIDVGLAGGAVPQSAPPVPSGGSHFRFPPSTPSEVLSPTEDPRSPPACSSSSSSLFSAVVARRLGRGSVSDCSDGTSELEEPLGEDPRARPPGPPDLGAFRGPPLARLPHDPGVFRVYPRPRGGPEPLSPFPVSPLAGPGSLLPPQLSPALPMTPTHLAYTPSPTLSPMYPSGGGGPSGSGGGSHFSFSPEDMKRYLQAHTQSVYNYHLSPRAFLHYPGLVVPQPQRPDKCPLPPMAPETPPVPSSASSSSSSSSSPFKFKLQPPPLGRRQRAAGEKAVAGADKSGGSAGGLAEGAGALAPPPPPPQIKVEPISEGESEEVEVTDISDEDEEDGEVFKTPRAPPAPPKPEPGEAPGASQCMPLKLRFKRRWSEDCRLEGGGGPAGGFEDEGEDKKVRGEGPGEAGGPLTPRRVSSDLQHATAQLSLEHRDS
# Procedure, shortened: as §1
# ETV3L = target: T7, ETV3L (Homo sapiens, UniProt Q6ZN32 1-361); settings: protein: recombinant; tags: N-terminal GST; dsDNA, one strand shown
# T7 sequence: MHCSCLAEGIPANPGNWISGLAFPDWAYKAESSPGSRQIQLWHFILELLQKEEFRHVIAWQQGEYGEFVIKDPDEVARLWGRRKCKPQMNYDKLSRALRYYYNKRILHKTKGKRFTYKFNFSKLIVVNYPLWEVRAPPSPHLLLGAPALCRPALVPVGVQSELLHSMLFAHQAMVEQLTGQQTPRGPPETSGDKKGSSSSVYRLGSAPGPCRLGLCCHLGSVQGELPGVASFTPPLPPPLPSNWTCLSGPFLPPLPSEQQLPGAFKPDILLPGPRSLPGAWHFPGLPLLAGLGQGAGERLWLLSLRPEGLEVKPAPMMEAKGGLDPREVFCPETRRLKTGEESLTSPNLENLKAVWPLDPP
# Procedure, shortened: as §1
# ETS2 = target: T8, ETS2 (Homo sapiens, UniProt P15036 1-469); settings: protein: recombinant; tags: N-terminal GST; dsDNA, one strand shown
# T8 sequence: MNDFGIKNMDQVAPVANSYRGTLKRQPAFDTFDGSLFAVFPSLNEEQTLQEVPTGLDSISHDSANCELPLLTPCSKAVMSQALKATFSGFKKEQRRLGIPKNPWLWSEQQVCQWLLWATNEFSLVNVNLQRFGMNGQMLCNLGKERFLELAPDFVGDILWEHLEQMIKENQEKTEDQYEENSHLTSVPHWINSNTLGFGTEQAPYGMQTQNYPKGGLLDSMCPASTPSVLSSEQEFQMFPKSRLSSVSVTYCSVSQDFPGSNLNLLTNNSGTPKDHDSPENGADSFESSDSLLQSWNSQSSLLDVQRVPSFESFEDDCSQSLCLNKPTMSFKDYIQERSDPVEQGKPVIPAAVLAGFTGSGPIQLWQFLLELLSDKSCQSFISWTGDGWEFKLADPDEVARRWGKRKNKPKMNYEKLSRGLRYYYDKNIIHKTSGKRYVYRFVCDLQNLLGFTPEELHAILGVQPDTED
# Procedure, shortened: as §1
# SPDEF = target: T9, SPDEF (Homo sapiens, UniProt O95238 1-335); settings: protein: recombinant; tags: N-terminal GST; dsDNA, one strand shown
# T9 sequence: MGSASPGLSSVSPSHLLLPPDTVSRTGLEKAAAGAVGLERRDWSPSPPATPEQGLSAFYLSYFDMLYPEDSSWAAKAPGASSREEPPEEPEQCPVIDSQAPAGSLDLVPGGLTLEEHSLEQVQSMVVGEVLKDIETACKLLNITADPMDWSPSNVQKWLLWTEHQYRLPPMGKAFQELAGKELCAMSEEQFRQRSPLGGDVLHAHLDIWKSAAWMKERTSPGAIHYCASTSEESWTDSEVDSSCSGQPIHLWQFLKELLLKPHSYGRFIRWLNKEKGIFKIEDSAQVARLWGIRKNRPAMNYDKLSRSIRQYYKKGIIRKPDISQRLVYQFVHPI
# Procedure, shortened: as §1
# ETV7 = target: T10, ETV7 (Homo sapiens, UniProt Q9Y603 1-341); settings: protein: recombinant; tags: N-terminal GST; dsDNA, one strand shown
# T10 sequence: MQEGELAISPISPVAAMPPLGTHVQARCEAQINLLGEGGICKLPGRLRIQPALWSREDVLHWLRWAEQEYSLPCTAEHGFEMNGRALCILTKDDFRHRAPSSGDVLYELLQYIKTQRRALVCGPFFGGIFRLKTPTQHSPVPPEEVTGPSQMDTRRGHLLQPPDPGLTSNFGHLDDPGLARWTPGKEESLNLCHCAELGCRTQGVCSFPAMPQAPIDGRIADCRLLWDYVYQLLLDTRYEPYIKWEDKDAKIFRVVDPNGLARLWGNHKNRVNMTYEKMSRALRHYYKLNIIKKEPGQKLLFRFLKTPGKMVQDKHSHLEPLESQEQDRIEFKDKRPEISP
# Procedure, shortened: as §1
# ELF5 = target: T11, ELF5 (Homo sapiens, UniProt Q9UKW6-2 1-255); settings: protein: recombinant; tags: N-terminal GST; dsDNA, one strand shown
# T11 sequence: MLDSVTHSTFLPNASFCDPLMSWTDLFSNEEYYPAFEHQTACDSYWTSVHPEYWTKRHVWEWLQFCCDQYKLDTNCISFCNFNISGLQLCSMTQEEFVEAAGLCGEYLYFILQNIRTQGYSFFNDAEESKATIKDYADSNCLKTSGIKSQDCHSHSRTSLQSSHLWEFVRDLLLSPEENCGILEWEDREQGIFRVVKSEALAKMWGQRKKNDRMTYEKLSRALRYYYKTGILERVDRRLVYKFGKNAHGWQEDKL
# Procedure, shortened: as §1
# ETV3 = target: T12, ETV3 (Homo sapiens, UniProt P41162-2 1-143); settings: protein: recombinant; tags: N-terminal GST; dsDNA, one strand shown
# T12 sequence: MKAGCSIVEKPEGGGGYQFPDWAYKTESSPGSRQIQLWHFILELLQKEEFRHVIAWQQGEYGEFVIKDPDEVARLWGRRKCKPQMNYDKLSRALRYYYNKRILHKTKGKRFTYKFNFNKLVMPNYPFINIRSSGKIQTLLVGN
# Procedure, shortened: as §1
# ETV6 = ETV6 (Homo sapiens, UniProt P41212 1-452); settings: protein: recombinant; tags: N-terminal GST; dsDNA, one strand shown
# Procedure, shortened: as §1
# Sequence of CRX (O43186 whole entry): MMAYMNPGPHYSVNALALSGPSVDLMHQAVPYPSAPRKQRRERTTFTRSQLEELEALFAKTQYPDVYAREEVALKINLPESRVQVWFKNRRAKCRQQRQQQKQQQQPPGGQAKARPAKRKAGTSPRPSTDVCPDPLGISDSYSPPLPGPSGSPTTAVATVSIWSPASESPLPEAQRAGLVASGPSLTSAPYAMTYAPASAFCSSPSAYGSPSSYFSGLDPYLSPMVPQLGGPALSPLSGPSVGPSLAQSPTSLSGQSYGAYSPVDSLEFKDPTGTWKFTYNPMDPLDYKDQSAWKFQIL
# Sequence of ETV1 (P50549 whole entry): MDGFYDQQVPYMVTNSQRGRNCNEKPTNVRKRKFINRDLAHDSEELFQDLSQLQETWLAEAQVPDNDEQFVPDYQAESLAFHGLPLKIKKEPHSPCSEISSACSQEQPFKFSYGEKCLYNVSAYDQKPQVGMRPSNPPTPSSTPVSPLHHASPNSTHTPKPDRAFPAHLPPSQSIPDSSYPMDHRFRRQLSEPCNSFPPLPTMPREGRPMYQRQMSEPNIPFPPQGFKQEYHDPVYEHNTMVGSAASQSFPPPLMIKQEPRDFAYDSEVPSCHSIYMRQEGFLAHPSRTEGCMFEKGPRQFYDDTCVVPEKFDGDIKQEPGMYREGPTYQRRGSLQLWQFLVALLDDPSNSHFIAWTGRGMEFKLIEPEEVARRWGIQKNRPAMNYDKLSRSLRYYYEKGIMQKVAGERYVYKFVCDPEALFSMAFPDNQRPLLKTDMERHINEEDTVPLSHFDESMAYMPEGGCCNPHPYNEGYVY
# Sequence of ETV6 (P41212 whole entry): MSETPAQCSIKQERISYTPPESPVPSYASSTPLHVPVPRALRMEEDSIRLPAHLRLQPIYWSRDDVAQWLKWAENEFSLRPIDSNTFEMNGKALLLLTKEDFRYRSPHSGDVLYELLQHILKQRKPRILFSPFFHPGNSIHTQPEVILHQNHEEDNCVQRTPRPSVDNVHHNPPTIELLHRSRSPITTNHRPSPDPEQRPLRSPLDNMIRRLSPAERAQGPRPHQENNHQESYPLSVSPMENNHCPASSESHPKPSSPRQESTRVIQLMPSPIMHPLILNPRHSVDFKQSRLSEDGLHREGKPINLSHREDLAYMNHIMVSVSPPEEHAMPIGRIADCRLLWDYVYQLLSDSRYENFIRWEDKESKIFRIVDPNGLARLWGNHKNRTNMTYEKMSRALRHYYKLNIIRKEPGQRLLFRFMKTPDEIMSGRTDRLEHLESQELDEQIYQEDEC
# Sequence of HSF1 (Q00613 whole entry): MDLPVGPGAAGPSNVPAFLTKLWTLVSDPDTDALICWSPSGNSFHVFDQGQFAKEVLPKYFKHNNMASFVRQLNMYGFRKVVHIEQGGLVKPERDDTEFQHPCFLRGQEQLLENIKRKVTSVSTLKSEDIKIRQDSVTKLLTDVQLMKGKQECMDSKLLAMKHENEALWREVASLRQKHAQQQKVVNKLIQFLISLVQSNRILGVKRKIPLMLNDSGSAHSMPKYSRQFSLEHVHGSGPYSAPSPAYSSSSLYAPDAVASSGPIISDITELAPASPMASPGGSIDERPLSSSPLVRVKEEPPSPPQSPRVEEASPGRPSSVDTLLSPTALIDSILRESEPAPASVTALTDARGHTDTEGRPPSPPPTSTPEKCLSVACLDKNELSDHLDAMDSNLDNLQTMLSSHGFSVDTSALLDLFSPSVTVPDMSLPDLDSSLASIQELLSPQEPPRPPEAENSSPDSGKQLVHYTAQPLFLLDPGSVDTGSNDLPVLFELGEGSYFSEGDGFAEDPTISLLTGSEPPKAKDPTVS
# Sequence of ELF4 (Q99607 whole entry): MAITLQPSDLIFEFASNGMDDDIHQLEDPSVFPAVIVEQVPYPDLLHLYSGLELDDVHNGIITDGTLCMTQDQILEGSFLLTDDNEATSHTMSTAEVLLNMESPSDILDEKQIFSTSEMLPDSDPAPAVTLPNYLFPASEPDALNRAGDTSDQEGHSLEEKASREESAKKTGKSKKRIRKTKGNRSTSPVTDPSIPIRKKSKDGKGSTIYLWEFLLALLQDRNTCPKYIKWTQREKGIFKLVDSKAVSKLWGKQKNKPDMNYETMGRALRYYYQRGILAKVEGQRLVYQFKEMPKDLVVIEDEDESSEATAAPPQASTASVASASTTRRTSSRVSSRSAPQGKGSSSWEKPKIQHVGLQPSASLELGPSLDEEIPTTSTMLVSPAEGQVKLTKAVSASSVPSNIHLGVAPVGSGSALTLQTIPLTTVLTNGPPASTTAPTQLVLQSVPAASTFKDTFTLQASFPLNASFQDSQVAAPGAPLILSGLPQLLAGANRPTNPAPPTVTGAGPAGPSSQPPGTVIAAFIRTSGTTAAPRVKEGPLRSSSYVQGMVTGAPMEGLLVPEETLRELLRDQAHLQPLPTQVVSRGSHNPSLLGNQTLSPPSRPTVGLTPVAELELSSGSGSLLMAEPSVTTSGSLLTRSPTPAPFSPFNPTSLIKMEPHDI
# Sequence of ETV5 (P41161 whole entry): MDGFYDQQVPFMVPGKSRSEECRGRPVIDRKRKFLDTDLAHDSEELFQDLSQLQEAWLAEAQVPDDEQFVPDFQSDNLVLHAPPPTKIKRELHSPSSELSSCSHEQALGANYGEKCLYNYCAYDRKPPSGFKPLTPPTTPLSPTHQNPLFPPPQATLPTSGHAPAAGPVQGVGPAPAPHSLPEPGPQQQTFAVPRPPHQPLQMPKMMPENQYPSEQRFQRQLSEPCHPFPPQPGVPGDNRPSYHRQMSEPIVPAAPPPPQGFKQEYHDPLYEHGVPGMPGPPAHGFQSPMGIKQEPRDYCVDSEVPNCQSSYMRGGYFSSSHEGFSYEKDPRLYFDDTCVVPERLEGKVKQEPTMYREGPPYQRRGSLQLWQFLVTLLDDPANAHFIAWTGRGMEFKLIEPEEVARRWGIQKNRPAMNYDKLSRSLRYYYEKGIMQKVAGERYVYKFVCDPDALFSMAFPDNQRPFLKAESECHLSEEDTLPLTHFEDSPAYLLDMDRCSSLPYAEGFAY
sequence,measurement,setting,value
CTACAA,binding signal,FEV,"1.14 fold enrichment (6-mer frequency, TF over GST control)"
same,binding signal,ETV5,"1.21 fold enrichment (6-mer frequency, TF over GST control)"
same,binding signal,HSF1,"1.16 fold enrichment (6-mer frequency, TF over GST control)"
same,binding signal,SPIC,"1.2 fold enrichment (6-mer frequency, TF over GST control)"
same,binding signal,ELF4,"1.18 fold enrichment (6-mer frequency, TF over GST control)"
same,binding signal,ELK4,"1.21 fold enrichment (6-mer frequency, TF over GST control)"
same,binding signal,ETV2,"1.18 fold enrichment (6-mer frequency, TF over GST control)"
same,binding signal,ELF3,"1.03 fold enrichment (6-mer frequency, TF over GST control)"
same,binding signal,CRX,"1.04 fold enrichment (6-mer frequency, TF over GST control)"
same,binding signal,ETV1,"1.13 fold enrichment (6-mer frequency, TF over GST control)"
same,binding signal,ERF,"1.05 fold enrichment (6-mer frequency, TF over GST control)"
same,binding signal,ETV3L,"1.15 fold enrichment (6-mer frequency, TF over GST control)"
same,binding signal,ETS2,"1.16 fold enrichment (6-mer frequency, TF over GST control)"
same,binding signal,SPDEF,"1.14 fold enrichment (6-mer frequency, TF over GST control)"
same,binding signal,ETV7,"1.01 fold enrichment (6-mer frequency, TF over GST control)"
same,binding signal,ELF5,"1.16 fold enrichment (6-mer frequency, TF over GST control)"
same,binding signal,ETV3,"1.1 fold enrichment (6-mer frequency, TF over GST control)"
same,binding signal,ETV6,"1.18 fold enrichment (6-mer frequency, TF over GST control)"
